Results taken from the supplement of paper PMC6555819.

Key:
Assay in all cases: PBM binding z-score (relative to random genomic background probes); higher = stronger binding; sequences stand for … in GC…GCGATTGACAGCGTAGAATGAAGG
[1] = test system: PPARg:RXRa DBDmut IVT, anti-RXR (DBD mutation: RXRa K156A/R161A, NR concentration 270 nM, RXRa partner concentration 90 nM)
Summary of the method: (§1)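 The probes on custom Agilent 4×180K protein-binding microarrays were double-stranded, with 34-nt variable regions bearing direct-repeat seeds, single-nucleotide variants, half-site ablations and random human genomic background sequences. Incubation lasted 1 h with ligand-free nuclear receptor dimers in PBS pH 7.4, 2% milk, 0.02% Triton X-100, 1 mM DTT, 0.2 mg/mL BSA and 0.4 mg/ml salmon testes DNA. Antibodies against each partner (one per run) detected bound dimers, and fluorescence scans were regression-normalized. Binding z-scores take the random background probes as reference.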

[2] = test system: PPARg:RXRa IVT, anti-PPARg (NR concentration 270 nM, RXRa partner concentration 90 nM)
Summary of the method: as §1

[3] = test system: PPARg DBDmut:RXRa IVT, anti-PPARg (DBD mutation: PPARg1 K132A/R137A, NR concentration 270 nM, RXRa partner concentration 90 nM)
Summary of the method: as §1

[4] = test system: PPARg DBDmut IVT, anti-PPARg (DBD mutation: PPARg1 K132A/R137A, NR concentration 270 nM)
Summary of the method: as §1

[5] = test system: PPARg homodimer (NR concentration 180 nM)
Summary of the method: as §1

[6] = test system: PXR:RXRa (NR concentration 270 nM, RXRa partner concentration 90 nM)
Summary of the method: as §1

[7] = test system: PXR homodimer (NR concentration 270 nM)
Summary of the method: as §1

[8] = test system: RARa:RXR (NR concentration 270 nM, RXRa partner concentration 90 nM)
Summary of the method: as §1

[9] = test system: RARa homodimer (NR concentration 270 nM)
Summary of the method: as §1

[10] = test system: RARb:RXRa (NR concentration 270 nM, RXRa partner concentration 90 nM)
Summary of the method: as §1

Row | Sequence | PBM binding z-score [1] | PBM binding z-score [2] | PBM binding z-score [3] | PBM binding z-score [4] | PBM binding z-score [5] | PBM binding z-score [6] | PBM binding z-score [7] | PBM binding z-score [8] | PBM binding z-score [9] | PBM binding z-score [10]
1 | TCTGCTAGGTCAACGAAGGTCAGCTAATCTGCTA | 4.15 | 4.53 | 0.834 | 0.313 | 3.51 | 5.64 | 0.241 | 4.51 | 0.797 | 4.95
2 | TCATATATGTAAACAGGTGAAAGTCCGTAAGTTA | 2.85 | 1.7 | 1.25 | 1.22 | 0.985 | 1.08 | 0.358 | 1.24 | 0.262 | 0.572
3 | CAAACTAGGACACCGGAAGGTCAAAGTCCGCATG | 6.39 | 6.49 | 2.4 | 2.63 | 2.78 | 3.89 | 1.68 | 4.36 | 1.36 | 3.59
4 | ACTTGCAGGCCAAGGGTCACTCAAGATTAGTCCG | 2.34 | 4.29 | 0.459 | -0.141 | 1.94 | 3.22 | 0.0748 | 3.99 | 0.96 | 3.6
5 | GCTGCTAGGTCAATTGATGGTCAGCTAAAGCTCG | 4.15 | 3.1 | -0.948 | 0.185 | 0.889 | 0.861 | -0.942 | 1.75 | -0.705 | 3.59
6 | GGATCGAGGGCAAAGTTGATAGCATCTGTCGACG | 3.8 | 4.54 | 0.527 | 1.19 | 1.75 | 1.34 | 0.172 | 1.65 | -0.00886 | 2.61
7 | ATATGTAGGTTACATCCGGGTCAATCAGGCTATG | 6.83 | 7.41 | 2.24 | 2 | 1.63 | 2.93 | 0.984 | 3.51 | 0.955 | 2.32
8 | CAAACTAGGTCAAACGTCAAAGTCGAGCCAACCA | 8.33 | 8.65 | 4.47 | 4.15 | 2.05 | 2.38 | 0.241 | 3.65 | 0.354 | 4.21
9 | GCGACTGGGGCACCAGCAGGTTACCATAACTTAA | 4.23 | 4.22 | -0.601 | -0.596 | -0.202 | 0.0556 | -0.64 | 0.555 | -0.588 | 1.05
10 | CCTACTGGGCAAAGGTCATTGATCAGTCAAAGCA | 1.24 | 4.2 | -0.384 | -0.183 | 4.15 | 5.26 | 1.18 | 6.18 | 1.65 | 4.49
11 | ACTCGGAGGACAAAGGTTAGAGCTACGCCAGTGA | 0.161 | 1.72 | -0.577 | -0.0683 | 1.1 | 0.7 | 0.168 | 1.46 | 0.397 | 2.23
12 | ATCGCTAGGTAAGACTCAGTTCAGTGAAGAACGC | -0.311 | -0.264 | -0.423 | -0.364 | -0.443 | 0.322 | 0.471 | -0.577 | -0.519 | -0.283
13 | TAGCCTAGGCCATTCAGGGGCCAGTATAGAAAGC | -0.752 | 0.1 | -0.845 | -0.806 | -0.678 | -0.717 | -0.964 | -0.354 | -0.891 | 0.992
14 | CCTCACGGGTCACTGACAGGTTATAGCATTTGGA | 1.77 | 2.15 | -0.537 | -0.176 | 1.89 | 3.33 | 0.0959 | 3.98 | 0.868 | 3.85
15 | AGTCAAAGTTCAGGACGAGCTAACGTAAAGCACG | -0.565 | 1.33 | 0.323 | -0.197 | 1.5 | 1.98 | 0.743 | 1.88 | 0.728 | 4.11
16 | TCTTGTAAATCAACAGGAGGTTAAGAAAGATCGA | 1.98 | 0.596 | 0.712 | 0.346 | 0.585 | 1.13 | 0.241 | 1.26 | 0.881 | 0.847
17 | ACTATTAGTTGAGACGAGGGCAACCGGTAGGTTG | 0.0734 | 0.502 | 0.336 | -0.0704 | -0.0372 | 1.47 | 0.373 | 0.84 | 0.204 | 1.4
18 | CCGACTGGGGCAAAGGTTACCAGACTCAGTACGA | 4.51 | 5.88 | -0.692 | -1.09 | 0.726 | 2.48 | -0.264 | 3.64 | -0.558 | 2.66
19 | CAAACTAGGTCACCGGAACGTCAAAGTCCGCATG | 8.6 | 8.71 | 3.6 | 1.58 | 2.42 | 1.83 | 0.254 | 2.67 | 0.352 | 4.31
20 | CTACCAATGTGAACAAGGTCGTTGATTACTATTC | 0.604 | 0.639 | 0.446 | 0.752 | 0.968 | 1.99 | 1.41 | 1.89 | 1.01 | 0.831
21 | CCTACTGGGCCACGAAAGGTCATGGATTCAGTGA | 5.9 | 6.03 | -0.103 | -0.148 | 3.03 | 5.15 | 0.707 | 5.48 | 1.81 | 4.27
22 | CCTACTGGGCCATCCAGAGGTCATTGATCATATG | 4.14 | 4.6 | 0.419 | 0.464 | 2.88 | 5.05 | 2.23 | 4.9 | 0.594 | 3.21
23 | ACATGTAGGTTATCGGGTCATTCAGTTTGCGCAT | 6.89 | 6.82 | 3.46 | 3.12 | 5.01 | 4.02 | 6.61 | 3.88 | 2.25 | 2.61
24 | TCTAGTTGGTCACGTAGGTCACACACGACGGGTA | 2.33 | 3.55 | 1.17 | 0.772 | 2.46 | 2.27 | 0.538 | 2.84 | 0.979 | 3.26
25 | TAGCCTAGGTCAGATCGGGCCAGTACACGCTATA | 0.552 | 1.62 | -0.751 | -0.825 | 0.487 | 1.33 | -0.37 | 0.937 | -0.817 | 3.22
